# Bioassay records (PubChem)
# A selection: hits, their analogues and other compounds. The true share with any hit is near 0.84%.
# p97 inhibitor: human p97 ATPase inhibition; P55072; recombinant p97 ATPase, Kinase-Glo ATP luminescence, 3 h; inhibition, % at 8 µM; actives 0.42% (n = 220,000); in the data active = inhibition above about 15%
# Target sequence (P55072 whole entry, looked up): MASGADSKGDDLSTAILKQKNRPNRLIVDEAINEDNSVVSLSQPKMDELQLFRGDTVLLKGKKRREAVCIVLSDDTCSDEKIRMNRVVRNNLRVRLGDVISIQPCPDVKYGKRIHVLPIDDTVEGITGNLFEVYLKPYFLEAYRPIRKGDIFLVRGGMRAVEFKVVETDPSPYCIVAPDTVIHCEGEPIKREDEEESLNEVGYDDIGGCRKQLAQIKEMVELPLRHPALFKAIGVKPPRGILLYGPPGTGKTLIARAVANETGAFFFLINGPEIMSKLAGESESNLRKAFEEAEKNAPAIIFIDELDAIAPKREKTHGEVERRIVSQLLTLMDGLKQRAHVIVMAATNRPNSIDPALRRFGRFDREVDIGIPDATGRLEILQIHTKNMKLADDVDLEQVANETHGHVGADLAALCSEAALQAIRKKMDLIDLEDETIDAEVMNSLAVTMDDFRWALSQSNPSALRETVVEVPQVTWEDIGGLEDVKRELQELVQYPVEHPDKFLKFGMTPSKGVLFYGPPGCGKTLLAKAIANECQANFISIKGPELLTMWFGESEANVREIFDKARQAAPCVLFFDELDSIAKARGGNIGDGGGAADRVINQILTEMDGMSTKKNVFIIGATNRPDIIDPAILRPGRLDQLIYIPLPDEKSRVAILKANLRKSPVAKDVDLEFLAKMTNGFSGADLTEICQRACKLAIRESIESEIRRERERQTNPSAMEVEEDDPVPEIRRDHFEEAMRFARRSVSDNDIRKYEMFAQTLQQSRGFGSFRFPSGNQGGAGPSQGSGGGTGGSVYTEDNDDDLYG
# G6PDH counter: inhibits Leuconostoc G6PDH, flagging false hits in G6PDH-based assays. Purified L. mesenteroides G6PDH, diaphorase/resazurin coupled fluorescence, 45 min. inhibition, % at 5 µM. actives 0.12% (n = 200,000); in the data active = inhibition above about 50%
# S1P3 antagonist: S1P3 (human) receptor antagonism | inhibition, % at 4.98 µM | CHO S1P3 NFAT-BLA reporter, FRET fluorescence, antagonist mode | Q99500 | actives 0.27% (n = 170,000);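 active = inhibition above the plate cutoff, the mean inhibition of test wells on that plate plus 3 SD, cut at about 28% in these data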;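 also: cells challenged with S1P at its EC80 of 0.8 µM; blue over green emission ratio from cleaved BLA substrate after 4 h stimulation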
# TbHK1 inh: T. brucei hexokinase 1 inhibition; inhibition, % at 10 µM; actives 0.11% (n = 220,000); recombinant TbHK1, G6PDH-coupled NADH A340;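 active = inhibition of 50% or more in the single-dose primary screen; inactive = inhibition below 50%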
# DTT redox prof: compounds producing H2O2 with reducing agent – biochemical, NIH compound library profiling, artefact control for MLSCN library redox annotation, primary screen; actives 0.03% (n = 200,000); DTT-dependent redox cycling H2O2, phenol red/HRP absorbance; 100% = 100 µM peroxide control, 0% = buffer; activation, % at 10 µM;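 active = activation of at least 50% relative to the plate's high and low controls in the primary single-dose screen; inactive = activation below 50%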;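 also: compound incubated with DTT at 0.8 mM final as the reducing agent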
# p97 confirm: confirmation of human p97 ATPase inhibitors | shares compounds with p97 inhibitor | recombinant p97 ATPase, Kinase-Glo ATP luminescence | inhibition, % at 8 µM | actives 44% (n = 760) | AID 1517;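 active = percent inhibition of p97 ATPase above a set limit, the primary screen's mean plus 3 SD, cut at about 15% in these data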
# A number is an active result; – = inactive; · = no result given.
SMILES,p97 inhibitor,G6PDH counter,S1P3 antagonist,TbHK1 inh,DTT redox prof,p97 confirm
O=C1/C(=C/c2ccco2)SC(=S)N1c1cccnc1,18.4,·,–,–,·,–
Cc1c(Br)c(O)c(Br)c2sc(=O)oc12,22.4,·,–,–,·,–
Nc1cc2nn(-c3ccccc3)nc2cc1Cl,19.0,54.9,–,–,–,–
C#CCOCCOCCOCCNc1nc(N2CCN(C(=O)[C@H](Cc3ccc(O)cc3)n3cc([C@@H](N)CC(C)C)nn3)CC2)nc(N2CCN(C(=O)[C@H](Cc3ccc(O)cc3)n3cc([C@@H](N)CC(C)C)nn3)CC2)n1,18.2,–,–,–,–,–
Clc1nc2c(-c3ccccc3)nnn2c2ccccc12,16.7,·,–,–,·,25.5
COc1ccc(S(=O)(=O)Nc2ccccn2)cc1OC,–,–,–,–,–,·
Nc1ccc(Oc2ccc([N+](=O)[O-])cc2[N+](=O)[O-])cc1,–,–,·,–,–,·
CC(C)(C)c1ccc(NC(=O)CSc2nnc(-c3n[nH]c4ccccc34)o2)cc1,–,–,–,–,–,·
O=C1Nc2ccccc2/C1=N\N=C\c1ccc(O)c(O)c1,19.2,·,–,–,·,16.4
O=c1[nH]c(CN2CCCCC2)nc2ccccc12,25.1,–,·,–,–,–
Cc1cc(C(=O)N/N=C/c2cc(Br)ccc2OC(=O)c2ccccc2Cl)n[nH]1,18.4,–,–,–,–,34.8
Cc1[nH][nH]c(=O)c1C(c1ccc(-c2ccccc2C(=O)O)o1)c1c(C)[nH][nH]c1=O,22.1,–,–,–,–,23.7
Cc1nn(-c2ccccc2)nc1CNS(C)(=O)=O,–,·,–,–,·,·
O=C1NCCCCC1NC1CC(=O)N(c2ccccc2)C1=O (configuration not stated),16.9,–,–,–,–,–
O=C(CNC(=O)c1ccc(F)cc1)N/N=C/c1ccc(O)c([N+](=O)[O-])c1,21.7,–,–,–,–,–
Cc1ccc(C)c(NC(=O)COc2cccc3c2CCN(Cc2ccccc2C)C3=O)c1,–,–,–,–,–,·
C#CCOCCOCCOCCNc1nc(N2CCN(C(=O)[C@H](CCCCN)n3cc([C@@H](N)CO)nn3)CC2)nc(N2CCN(C(=O)[C@H](Cc3cc4ccccc4[nH]3)n3cc([C@@H](N)Cc4ccc(O)cc4)nn3)CC2)n1,–,–,–,–,–,·
Cc1ccc(N=C2NC(=O)/C(=C/c3cccn3C)S2)c(C)c1,–,·,–,–,·,·
N#C/C(=C/c1ccc(Br)o1)C(N)=S,35.1,·,–,–,·,30.2
CCN(CC)S(=O)(=O)c1cc(NC(=O)NCCCl)ccc1C,–,·,–,–,·,·
COc1ccc2[nH]cc(C(=O)CNc3nc(C)cs3)c2c1,–,–,·,–,–,·
c1ccc(Nc2nc3ccccc3o2)cc1,–,–,·,–,–,·
Cn1cccc1/C=C1\SC(=Nc2cccc(O)c2)NC1=O,15.7,·,–,–,·,–
O=C(/C=C\Nc1cccc(F)c1)c1cccs1,–,–,·,–,–,·
NNc1nc2c(-c3ccc(Cl)cc3)nnn2c2ccccc12,–,–,–,–,–,·
SMILES,p97 inhibitor,G6PDH counter,S1P3 antagonist,TbHK1 inh,DTT redox prof,p97 confirm
CCOC(=O)CC(C#N)c1c[nH]c2ccccc12 (configuration not stated),15.6,–,–,–,–,–
CN1C(=O)C2(c3ccccc31)C1CCCC=C1C(C#N)=C(N)C2(C#N)C#N (configuration not stated),17.0,–,·,–,–,–
Cc1ccc2oc(-c3ccccc3C(=O)O)cc(=O)c2c1,–,–,–,–,–,·
COc1cc(/C=N/N=C2/C(=O)Nc3ccccc32)ccc1O,–,–,–,–,–,·
N#C/C(=C/c1ccc(Br)o1)C(N)=O,–,–,·,–,–,·
O=C1/C(=C/C=C/c2ccco2)SC(=S)N1c1ccc(O)cc1,58.1,·,–,–,·,31.1
CCCC(C(=O)NC1CCCC1)N(CC1CCCO1)C(=O)c1snc(C(N)=O)c1N (configuration not stated),–,–,–,–,–,·
CCN1CCN(C(c2cccs2)C(C)NC(=S)Nc2cc(C)ccc2C)CC1 (configuration not stated),–,·,–,–,·,·
CC(C)(CC(=O)O)Cc1nc(-c2ccc(Cl)cc2)no1,18.6,–,–,–,–,–
C=CCN(C(=O)CNC(=O)c1cccs1)C(C(=O)NC(C)(C)C)c1ccccc1 (configuration not stated),–,–,–,–,–,·
Cn1cccc1/C=C1\SC(=Nc2ccccc2)NC1=O,–,·,–,–,·,·
COc1ccc(Nc2nc(-c3ccccc3)nc3ccccc23)cc1S(=O)(=O)N1CCOCC1,16.1,·,–,–,·,–
CC(C)c1ccc2c(c1)CCC1C(C)(CN)CCCC21C (configuration not stated),21.6,·,–,–,·,–
COc1cc(/C=N/NC(=O)c2cc(-c3ccco3)nc3ccccc23)cc(OC)c1O,16.2,·,–,–,·,–
CC1(C)OC(=O)C(=CNCC(O)c2ccccc2)C(=O)O1 (configuration not stated),–,–,–,–,–,·
CCC(=O)N1C(=O)CCN(C(C)=O)c2ccccc21,–,–,–,–,–,·
CC(C)(C)C(=O)Nc1sc(-c2ccccc2)cc1C(=O)O,17.7,·,–,–,·,–
O=C(Cc1ccccc1)Nn1c(-c2ccccc2F)nc2ccccc2c1=O,–,–,–,–,–,·
CCOc1ccccc1NC1c2ccccc2C(=O)N1Cc1ccco1 (configuration not stated),–,–,–,–,–,·
Cn1ccs/c1=N\S(=O)(=O)c1ccc(F)cc1,18.3,–,·,–,–,–
C#CCOCCOCCOCCNc1nc(N2CCN(C(=O)C(Cc3ccc(O)cc3)n3cc(C(N)CC(C)C)nn3)CC2)nc(N2CCN(C(=O)C(Cc3cc4ccccc4[nH]3)n3cc(C(N)C(C)CC)nn3)CC2)n1 (configuration not stated),–,–,–,–,–,·
Cc1cc(C)n2nc(C(=O)NCc3ccco3)cc2n1,–,–,–,–,–,·
Cc1ccccc1NC(=O)C(Cl)=C(Cl)Cl,27.2,–,–,–,–,36.1
CC(C)OC(=O)c1ccc(S(N)(=O)=O)o1,–,–,–,–,–,·
CCC(=O)NNc1nc2c(C)cc(C)cc2s1,15.2,–,–,–,–,–
SMILES,p97 inhibitor,G6PDH counter,S1P3 antagonist,TbHK1 inh,DTT redox prof,p97 confirm
N#CC1=C2SCN(c3ccccc3)CN2C(=O)CC1c1c(Cl)cccc1Cl (configuration not stated),16.5,–,–,–,–,–
O=C(N/N=C/c1cccs1)c1cc(-c2cccc3ccccc23)n[nH]1,16.5,–,–,–,–,26.9
C#CCOCCOCCOCCNc1nc(N2CCN(C(=O)[C@H](CCCCN)n3cc([C@@H](N)CC(C)C)nn3)CC2)nc(N2CCN(C(=O)[C@H](Cc3cc4ccccc4[nH]3)n3cc([C@@H](N)Cc4ccc(O)cc4)nn3)CC2)n1,20.6,–,–,–,–,16.5
Cc1cc(C(=O)OCC(=O)N2CCCC2)c2ccccc2n1,–,–,·,–,–,·
O=c1cc2oc3cc(O)c(O)cc3c(-c3ccccc3O)c-2cc1O,29.4,·,–,–,·,35.5
CSc1n[nH]c(=O)n1-c1ccc(Cl)cc1,–,·,–,–,·,·
COc1cccc(NC(=O)C(=O)N2CCOCC2)c1,–,–,·,–,–,·
